Test results taken from PubChem BioAssay.
Active and inactive are the calls of the source.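 The calls were made as follows, unless noted: active = visual image review flags a hit and inhibition of aggregation exceeds 20%; inconclusive = visual hit but inhibition at or below 20%; inactive = no hit on visual image review.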

Key:
[1] = inhibitors of TNFa-induced NFkB p65 translocation, primary screen, imaging, HUVEC, MLSMR starter and 10KST1 sets (AID 438;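 active = inhibition above 20% together with a positive visual image hit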;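 also: compound added about 3h40 before a 20 min TNFalpha stimulation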;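 as to inhibition: signal is the nuclear over cytoplasmic p65 intensity ratio per well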); settings: HUVEC TNFa-induced p65 nuclear translocation; cell count: measured here: nuclei count (cytotoxicity indicator), at 2.08 µM; inhibition: at 2 µM, stronger effect = higher value, 0% TNFa-plus-vehicle, 100% no-TNFa wells
[2] = inhibitors of mutant huntingtin aggregation, primary screen, imaging, exon1htt(103Q)mCFP cells, high-content imaging (AID 483); settings: exon1htt(103Q)mCFP cell line, aggregate imaging, at 2 µM; inhibition of aggregation: stronger effect = higher value; nuclei count: measured here: cell count, toxicity;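 also: compound exposure lasted 3 days before fixation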;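 as to nuclei count: percent of the per-plate median nuclei count of sample wells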
[3] = inhibitors of E-selectin induction by TNFa, primary screen, imaging, HUVEC, immunofluorescence, MLSMR starter and 10KST1 sets (AID 487;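 active = visually confirmed hit in the image check and inhibition above 20%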;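 as to inhibition: signal is fraction of cell area covered by stained E-selectin grains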;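 as to nuclei count: 100% = median nuclei count of all wells on the same plate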); settings: HUVEC TNFalpha-induced E-selectin immunofluorescence imaging, at 2 µM; inhibition: stronger effect = higher value; nuclei count: measured here: cell number, toxicity
[4] = biological target: Voltage-gated potassium channel subunit beta-2 (Rattus norvegicus) (UniProt P62483); assay: KvBeta enzyme negative modulators, primary screen, biochemical, NADPH fluorescence (AID 622;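 active = fluorescence slope higher than the sample average by over 3 SD, cut at about -0.22 in these data, passing the limit was not always enough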;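 also: slope of raw intensity against log time taken from 70 to 1610 s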); settings: recombinant KvBeta, 4-cyanobenzaldehyde reduction, at 10 µM, stronger effect = higher value
[5] = biological target: Voltage-gated potassium channel subunit beta-2 (Rattus norvegicus) (UniProt P62483); assay: KvBeta positive modulators, primary screen, biochemical, NADPH fluorescence (AID 623;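 active = NADPH fluorescence slope more negative than the mean of all samples by about 3 SD, 99.7% confidence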;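 also: fluorescence intensity change per second fitted from 20 to 320 s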); settings: Recombinant KvBeta, NADPH fluorescence decrease slope, 10 min; at 10 µM; stronger effect = lower value
[6] = biological target: Alpha-2C adrenergic receptor (Homo sapiens) (UniProt P18825); assay: modulators of alpha2C/GIRK thallium flux, primary screen, cell-based, HEK293 alpha2C/GIRK1/2 (AID 624;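 active = fluorescence slope after compound addition differing from the mean of all screened samples at 99.7% confidence, in either direction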;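 also: slope of fluorescence ratio to pre-addition baseline per second over 15 to 24 s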); settings: thallium flux BTC fluorescence, at 10 µM, actives lie on both sides
[7] = inhibitors of Sendai virus-induced IRF3 signaling, primary screen, TLR/RLR signaling modifier project, cell-based, Sendai virus stimulus, luciferase, 10K MLSCN set (AID 602276;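 active = inhibition at or above 50% at 10 µM; inactive = inhibition below 50%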;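 also: firefly luciferase from ISG56 promoter only with Renilla not read in this screen; 0% = Sendai virus plus DMSO and 100% = medium plus DMSO without virus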); settings: HEK293 RL24 IRF3 luciferase reporter, at 10 µM, stronger effect = higher value
[8] = inhibitors of poly I:C-induced TLR3 signaling, primary screen, cell-based, poly I:C stimulus, luciferase, 10K MLSCN set (AID 602277;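 active = inhibition of the reporter signal at or above 50%; inactive = inhibition below 50%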); settings: HEK293-TLR3 RL24 IRF3 luciferase reporter, at 10 µM, stronger effect = higher value

Chain of Voltage-gated potassium channel subunit beta-2 (Rattus norvegicus) (P62483 whole entry, looked up): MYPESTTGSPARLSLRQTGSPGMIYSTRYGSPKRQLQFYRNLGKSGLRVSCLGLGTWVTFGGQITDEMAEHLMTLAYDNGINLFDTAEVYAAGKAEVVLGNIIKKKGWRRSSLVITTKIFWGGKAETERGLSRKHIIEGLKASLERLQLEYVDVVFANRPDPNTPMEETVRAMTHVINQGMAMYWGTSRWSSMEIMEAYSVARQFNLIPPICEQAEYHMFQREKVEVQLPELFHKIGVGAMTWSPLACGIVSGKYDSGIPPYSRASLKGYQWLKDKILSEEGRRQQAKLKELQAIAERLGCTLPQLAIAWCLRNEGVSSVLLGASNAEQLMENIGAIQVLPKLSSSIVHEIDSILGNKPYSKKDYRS
Chain of Alpha-2C adrenergic receptor (Homo sapiens) (P18825 whole entry, looked up): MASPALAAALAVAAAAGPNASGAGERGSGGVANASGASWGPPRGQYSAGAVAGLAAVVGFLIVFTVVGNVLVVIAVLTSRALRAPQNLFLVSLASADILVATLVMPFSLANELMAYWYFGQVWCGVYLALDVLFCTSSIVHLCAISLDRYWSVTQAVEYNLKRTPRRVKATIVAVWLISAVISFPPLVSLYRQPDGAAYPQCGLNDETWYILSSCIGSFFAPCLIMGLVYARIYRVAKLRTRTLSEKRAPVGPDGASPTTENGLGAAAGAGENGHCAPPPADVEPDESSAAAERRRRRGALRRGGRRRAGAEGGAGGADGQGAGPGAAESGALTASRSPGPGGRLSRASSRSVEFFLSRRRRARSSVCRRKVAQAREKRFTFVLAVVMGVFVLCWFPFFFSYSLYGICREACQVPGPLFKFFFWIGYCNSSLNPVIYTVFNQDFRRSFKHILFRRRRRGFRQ

Structure (SMILES)	cell count [1]	inhibition [1]	inhibition of aggregation [2]	nuclei count [2] [%]	inhibition [3]	nuclei count [3] [%]	fluorescence slope [4]	NADPH fluorescence slope [5]	slope [6]	inhibition [7]	inhibition [8]
Cc1c(NC(=O)c2ccc(CN3CCc4ccccc4C3)cc2)c(=O)n(-c2ccccc2)n1C	593	-5.6% (inactive)	-45.4% (inactive)	110	-70.8% (inactive)	142	-0.403 (inactive)	-4.1e-05 (inactive)	0.0063 (inactive)	5.86% (inactive)	7.1% (inactive)
CCN1CCN(S(=O)(=O)Cc2ccccc2)CC1	426	-2.4% (inactive)	23.9% (inactive)	32.2	-78.4% (inactive)	106	-0.607 (inactive)	-2.9e-05 (inactive)	0.00543 (inactive)	-13.3% (inactive)	-9.78% (inactive)
CC(CCC(=O)Nc1nncs1)C(=O)O (stereo not drawn)	527	-0.8% (inactive)	1.4% (inactive)	97	-52.1% (inactive)	123	-0.535 (inactive)	-5.2e-05 (inactive)	0.00611 (inactive)	9.72% (inactive)	20.3% (inactive)
CCN(CC)c1ccc(-c2c(C#N)c(N)nc(OC)c2C#N)cc1	426	-3.8% (inactive)	-21% (inactive)	112	-13.4% (inactive)	113	-0.0839 (inactive)	5.4e-06 (inactive)	0.00577 (inactive)	-0.552% (inactive)	18.3% (inactive)
COc1ccc(-n2c(SCC#N)nc3ccccc3c2=O)cc1	314	-4.7% (inactive)	-15.4% (inactive)	105	-11% (inactive)	118	-0.491 (inactive)	7e-05 (inactive)	0.00655 (inactive)	-8.69% (inactive)	-76.1% (inactive)
CCOC(=O)CSc1nnc(-c2ccccc2OC)o1	574	-3.6% (inactive)	-42.2% (inactive)	112	-74.1% (inactive)	105	-0.523 (inactive)	-0.000143 (inactive)	0.00552 (inactive)	-10.7% (inactive)	99.6% (active)
CC(C)c1ccc(-c2nc(N3CCOCC3)[nH]c(=O)c2C#N)cc1	321	-8.9% (inactive)	-12% (inactive)	95.4	-32.8% (inactive)	114	-0.405 (inactive)	-2e-05 (inactive)	0.00599 (inactive)	13.1% (inactive)	13.1% (inactive)
Cc1nc(CCNS(=O)(=O)c2cccs2)cs1	371	-4.4% (inactive)	6.9% (inactive)	108	-20.4% (inactive)	102	-0.566 (inactive)	2.6e-05 (inactive)	0.00608 (inactive)	-9.77% (inactive)	-22.4% (inactive)
Cn1c(C(=O)NCCN2CCN(c3ccccc3F)CC2)cc2c(=O)n(C)c3ccccc3c21	1100	11% (inactive)	12.6% (inactive)	119	-30.2% (inactive)	112	-0.571 (inactive)	-2.1e-05 (inactive)	0.00598 (inactive)	4.48% (inactive)	16% (inactive)
Nc1sccc1C(=O)c1ccc(Cl)cc1	403	0% (inactive)	7.1% (inactive)	92	-146% (inactive)	103	-0.44 (inactive)	-2.6e-05 (inactive)	0.00277 (inactive)	2.24% (inactive)	0.658% (inactive)
COc1ccccc1N1C(=O)CC(Sc2nc(C)cc(C)n2)C1=O (stereo not drawn)	613	-8.2% (inactive)	15% (inactive)	95.3	-30.9% (inactive)	90.9	-0.447 (inactive)	-9.1e-05 (inactive)	0.0075 (inactive)	14.5% (inactive)	19.3% (inactive)
O=C(c1ccccc1)N1CCN(Cc2ccccc2Br)CC1	234	-2.5% (inactive)	23.9% (inactive)	77.4	-25.8% (inactive)	96.1	-0.428 (inactive)	-4.5e-05 (inactive)	0.00425 (inactive)	9.36% (inactive)	4.59% (inactive)
Cc1ccccc1OCCCN1C(=O)C(=O)c2cccc(C)c21	833	3.7% (inactive)	5% (inactive)	108	-81.4% (inactive)	113	-0.575 (inactive)	-5e-05 (inactive)	0.00604 (inactive)	5.45% (inactive)	-4.08% (inactive)
CC1CC(=O)c2cnc(NCC3CCCO3)nc2C1 (stereo not drawn)	613	13.9% (inactive)	-14% (inactive)	106	12.9% (inactive)	107	-0.404 (inactive)	-2.9e-05 (inactive)	0.00446 (inactive)	6.29% (inactive)	-1.06% (inactive)
CCN(CCCNC(=O)COc1cc(=O)n(CC)c2ccccc12)c1ccccc1	377	0.6% (inactive)	1.3% (inactive)	104	13.8% (inactive)	96.1	-0.501 (inactive)	-4e-05 (inactive)	0.00565 (inactive)	5.07% (inactive)	7.25% (inactive)
COC(=O)Cn1c(CN2CCN(c3ccccc3F)CC2)nc2c1c(=O)n(C)c(=O)n2C	633	-1.4% (inactive)	-18.2% (inactive)	90.2	7.8% (inactive)	87.6	-0.555 (inactive)	-3.8e-05 (inactive)	0.0082 (inactive)	7.96% (inactive)	19.6% (inactive)
COc1ccc(OCC(O)Cn2c(Br)nc3c2c(=O)[nH]c(=O)n3C)cc1 (stereo not drawn)	221	2.4% (inactive)	15.5% (inactive)	74.9	-39.9% (inactive)	155	-0.6 (inactive)	-3.5e-05 (inactive)	0.00397 (inactive)	35% (inactive)	27.6% (inactive)
Cc1ccc(N=C2NC(=O)CS2)c(C)c1	607	7.4% (inactive)	22.3% (inactive)	95.2	59.4% (active)	76.3	-0.47 (inactive)	-2.8e-05 (inactive)	0.00603 (inactive)	2.6% (inactive)	21.7% (inactive)
O=S(=O)(NCC(c1cccnc1)N1CCN(c2ccccc2)CC1)c1cc(F)ccc1F (stereo not drawn)	524	-6.2% (inactive)	9% (inactive)	51.3	-75.8% (inactive)	115	-0.508 (inactive)	5.2e-05 (inactive)	0.00657 (inactive)	21.7% (inactive)	20.8% (inactive)
O=C(Cn1cnc2c(nnn2Cc2ccc(Cl)cc2)c1=O)NCC1CCCO1 (stereo not drawn)	641	-18.8% (inactive)	-21.6% (inactive)	89.2	-89.9% (inactive)	132	-0.522 (inactive)	-4.5e-06 (inactive)	0.00509 (inactive)	16.8% (inactive)	26% (inactive)
CCC(Sc1ncccc1C(=O)O)C(=O)N1CCCC1 (stereo not drawn)	597	10% (inactive)	32.9% (inactive)	93.4	5% (inactive)	116	-0.372 (inactive)	-4.6e-05 (inactive)	0.00559 (inactive)	5.91% (inactive)	15.4% (inactive)
CCC(=O)Nc1c(C#N)c2nc3ccccc3nc2n1-c1ccccc1C	311	-1.9% (inactive)	11.4% (inactive)	83.9	-20.8% (inactive)	95.9	-0.0512 (inactive)	7.8e-06 (inactive)	0.00349 (inactive)	12.6% (inactive)	21.8% (inactive)
CC(=O)c1c(C)[nH]c(C(=O)N2CCN(C(=O)c3ccco3)CC2)c1C	233	-19.9% (inactive)	9.5% (inactive)	94.7	-98.1% (inactive)	120	-0.537 (inactive)	9e-06 (inactive)	0.00697 (inactive)	-22.5% (inactive)	10.9% (inactive)
CN(CC(=O)Nc1ccc2c(c1)OCCO2)S(=O)(=O)c1ccc(Br)s1	315	-1.9% (inactive)	-7.8% (inactive)	100	-21% (inactive)	98.5	-0.403 (inactive)	-4.9e-05 (inactive)	0.00399 (inactive)	-3.5% (inactive)	10.4% (inactive)
CC1(C)CC(=O)C=C(NC2CCS(=O)(=O)C2)C1 (stereo not drawn)	624	11.3% (inactive)	5.8% (inactive)	59.6	10.6% (inactive)	100	-0.561 (inactive)	1.2e-05 (inactive)	0.00618 (inactive)	15.5% (inactive)	39.3% (inactive)
COc1cc(/C=N/n2cnnc2)ccc1OCC(=O)N1CCOCC1	378	-0.8% (inactive)	-5.1% (inactive)	125	-4.3% (inactive)	112	-0.245 (inactive)	7.4e-07 (inactive)	0.00585 (inactive)	5.73% (inactive)	19.7% (inactive)
Cc1nc2cc(N3CCCCC3)c(NC(=O)c3cccnc3)cc2c(=O)n1Cc1ccccc1	751	-10.1% (inactive)	1.2% (inactive)	93.3	-2% (inactive)	99.1	-0.167 (inactive)	2.6e-06 (inactive)	0.00435 (inactive)	-3.36% (inactive)	-14% (inactive)
O=c1oc2ccccc2c2c1ncn2-c1ccccc1	375	0% (inactive)	-20.2% (inactive)	113	-9.9% (inactive)	114	-0.45 (inactive)	7.5e-05 (inactive)	0.00569 (inactive)	16.7% (inactive)	27.6% (inactive)
